# From PubChem
# JMJD2A Tudor: blocks the human JMJD2A Tudor domain | O75164 | AlphaScreen JMJD2A-Tudor / H3K4me3 peptide binding | Potency, µM (top dose mostly 114 µM), inactives show at the top dose activity change, negative = inhibition, actives largely listed as inhibitors | hit rate 4.4% among 390,000 | AID 504339; further: on the % scale 0 is the no-effect control and ±100 the full control effect; nearly all actives have a fitted effect of over 50% in size
# PLK1 PBD inh: blocks phosphopeptide binding to human PLK1 polo-box domain; P53350; Potency, µM, without a hit: max response, negative = inhibition, actives largely listed as inhibitors; Plk1 PBD binding of FITC phosphopeptide, fluorescence polarization; hit rate 2.8% among 360,000; further: series mostly up to about 57 µM; on the % scale 0 is the no-effect control and ±100 the full control effect; nearly all actives have a fitted effect of over 65% in size
# HP1b binding inh: inhibitors of HP1-beta chromodomain binding to methylated histone tails; P83916; AlphaScreen HP1-beta / biotin-H3K9me3 peptide binding; Potency, µM (highest dose often 114 µM), without a hit: top-dose activity change, negative = inhibition, hits mostly inhibitors; hit rate 0.56% among 390,000; AID 540317; further: nearly all actives have a fitted effect of over 70% in size
#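 AlphaScreen: HP1-beta (50 nM) preformed 30 min with biotin-H3(1-18)K9me3 peptide (50 nM) in PBS pH 7.4, 0.01% Tween-20. Compound added for 30 min at RT, then streptavidin donor/nickel chelate acceptor beads (10 ug/mL) for 30 min.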
# BAZ2B block: inhibitors of human BAZ2B bromodomain. Q9UIF8. AlphaScreen BAZ2B-H3K14Ac peptide displacement. Potency, µM (top dose mostly 114 µM), for the others: at the highest dose activity change, negative = inhibition, hits mostly inhibitors. hit rate 4.4% among 360,000; further: on the % scale 0 is the no-effect control and ±100 the full control effect; nearly all actives have a fitted effect of over 60% in size
#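 Protein-peptide AlphaScreen: BAZ2B 50 nM, b-H3K14Ac 50 nM, 1x PBS pH 7.4 + 0.01% Tween-20. Preincubation 30 min RT; cpd 30 min RT (top 110 uM); beads 20 min RT, light-protected.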
# G9a block: inhibitors of human histone lysine methyltransferase G9a. hit rate 8.8% among 350,000. G9a H3K9 monomethylation, AlphaScreen, 2 h. Q96KQ7. Potency, µM (top dose mostly 102 µM), for inactives: top-dose activity, negative = inhibition, actives largely listed as inhibitors. AID 504332; further: on the % scale 0 is the no-effect control and ±100 the full control effect; nearly all actives have a fitted effect of over 75% in size
#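 Step 1: enzyme (final 20 nM) with compound, 15 min RT. Step 2: substrate peptide 500 nM and SAM 20 uM, 2 h RT. Step 3: anti-H3K9me1 antibody and AlphaScreen beads, 10 min, then plate read.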
# VDR inhibitor: vitamin D3 receptor (human) inhibition | VDR-SRC2-3 peptide fluorescence polarization, 2 h | Potency, µM, inactives show max response, negative = inhibition, usual class: inhibitors | hit rate 0.93% among 400,000 | AID 504847; further: on the % scale 0 is the no-effect control and ±100 the full control effect
#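 VDR–SRC2-3 interaction, FP format. Cmpds 23 nl via pintool, brief spin, 2 h ambient incubation.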
# Starred values were filed as active, the others as inactive; ? = inconclusive; / = no result given; [ ] = remark or other dose. Compounds with a hit are over-represented: about 11% of the library has one in this group of screens. The call rests on the fitted dose curve; in most records, active means well fitted curve in the direction sought with a large enough effect; inconclusive means small, poorly fitted or top-dose-only effect, or another doubt; inactive means no such curve, though single readings can be large; an effect the other way counts as inactive or inconclusive. Potency means the concentration at half of the fitted maximal effect.
SMILES,JMJD2A Tudor,PLK1 PBD inh,HP1b binding inh,BAZ2B block,G9a block,VDR inhibitor
COc1cccc(N2CCN(c3ccc4nnc(CCC(=O)N5CCC(C)CC5)n4n3)CC2)c1,?,23.8µM*,0.0%,-22.8%,-21.6%,-27.6%
COc1cc2c(cc1OC)C(COc1ccc(C(C)C)cc1)N(C(=O)COc1ccccc1)CC2 (configuration not stated),?,/,-6.3%,-23.7%,-36.2%[59 µM],-3.2%
Cc1ccc(NC(=O)N/C=C/c2ccco2)cc1,50.1µM*,-10.1%,-11.0%,79.4µM*,?,-6.6%
COc1cc(/C=N/Nc2cccc3cccnc23)cc(OC)c1O,?,-9.9%,?,28.2µM*,10µM*,-14.8%
CCCOc1ccc(-c2nc(SCc3ccccc3)[nH]c(=O)c2C#N)cc1OC,?,26.7µM*,21.3%[57 µM],-2.9%,?,-15.0%
Cc1cc(-c2nnc(SCC(=O)Nc3ccccc3F)n2N)n[nH]1,-3.0%,-13.9%,22.9%,-5.7%,-2.6%[0.0925 µM],-6.3%
Cc1ccccc1-n1sc2cc(F)ccc2c1=O,4.47µM*,1.19µM*,15.8µM*,4.47µM*,-112.7%,?
COc1cc(C(=O)NC(=S)Nc2ccc3c(c2)C(=O)N(C)C3=O)cc(OC)c1OC,?,-17.9%,-12.8%,-29.0%,44.7µM*,-8.7%
Cc1[nH]c2ccccc2c1N=Nc1ccccc1F,44.7µM*,3.7%,?,39.8µM*,39.8µM*,6.0%
Nc1sc(-c2ccccc2)cc1-c1n[nH]c(=S)n1C1CCCCC1,-15.9%,1.0%,35.3%,-4.1%,4.4%[59 µM],-17.7%
Cc1ccc(/C(O)=C2\C(=O)C(=O)N(c3cc(C)on3)C2c2cccc(Cl)c2)cc1 (configuration not stated),-15.9%,-12.7%,29.7%,-5.1%,44.7µM*,-1.5%
CCOc1ccccc1CNC(=O)c1ccc(NC(=O)N2CC(C)Sc3ccccc32)cc1 (configuration not stated),-26.2%,/,9.6%,-17.8%,2.2%[59 µM],9.6%
Cc1ccc(NC(=O)N2CCN(c3cc(-c4noc(C)n4)ccc3C)CC2)c(F)c1,-27.7%,/,21.7%[57 µM],8.2%,-2.4%[59 µM],8.6%
Cn1nnnc1Sc1ncnc2scc(-c3ccc4ccccc4c3)c12,-17.1%,/,/,/,/,/
CN(C)S(=O)(=O)c1ccc(C(=O)NCc2ccc3[nH]c4c(c3c2)CCCC4)cc1,?,-1.2%,-9.6%,?,44.7µM*,0.9%
O=C(C1=C(O)C(=O)N(CC2CCCO2)C1c1cccc(O)c1)c1ccco1 (configuration not stated),-2.8%,1.2%,15.9%,-1.1%,44.7µM*,-18.8%
Clc1ccc(-c2nc3ccncc3[nH]2)cc1,-9.3%,8.44µM*,5.0%,-5.8%,?,-23.8%
CN1CCN(C2=C(NS(=O)(=O)c3ccccc3)C(=O)c3ccccc3C2=O)CC1,-15.9%,-27.8%,0.8%,?,28.2µM*,1.8%
CCC1CCc2sc(C(=O)N(C)CC(=O)Nc3ccc(N4CCOCC4)cc3)cc2C1 (configuration not stated),-31.1%,-2.6%,3.5%,-3.6%,44.7µM*,-16.6%
Cc1ccc(/C=N/N2CCN(Cc3cccc4ccccc34)CC2)s1,-31.4%,3.7%,-20.2%,-6.2%,20.0%[0.501 µM],3.2%
Cn1c(Cl)nc2ccccc21,?,-2.5%,16.0%,-3.3%,7.4%[12.7 µM],-7.6%
COC(=O)C1CCN(C(=O)CCC2CCCCC2)CC1,-2.8%,-6.6%,27.8%,14.1%,7.08µM*,-1.3%
Cc1ccc(OCC(=O)Nc2ccc3c(c2)nc(CCN2CCCC2)n3C)cc1,/,-1.5%,/,/,/,/
CCC(C(=O)O)N1C(=O)c2ccccc2C1=O (configuration not stated),-6.2%,0.8%,9.4%,12.1%,-41.1%[12.7 µM],-16.0%
Cc1ccn2c(Nc3ccc4c(c3)OCCO4)c(-c3cccs3)nc2c1,?,/,?,25.1µM*,14.1µM*,9.2%
SMILES,JMJD2A Tudor,PLK1 PBD inh,HP1b binding inh,BAZ2B block,G9a block,VDR inhibitor
CN(C)C(=O)CCc1ccc2c3c([nH]c2c1)[C@]1(CCc2ccccc2)[C@@H](C(=O)N2CCCCC2)C[C@H](CC(=O)NCCCn2ccnc2)C(=O)N1CC3,-29.0%,-7.5%,10.6%,/,/,8.2%
COc1ccc(N2C(=O)C3C4C=CC(c5ccccc5)(C3C2=O)C2C(=O)N(c3ccc(OC)cc3)C(=O)C42)cc1 (configuration not stated),-17.6%,-8.0%,38.3%,-17.8%,?,-5.6%
COc1ccc(N2CCN(CCNC(=O)Nc3ccc([N+](=O)[O-])cc3OC)CC2)cc1,50.1µM*,-7.4%,?,?,44.7µM*,6.6%
Cc1cc2c(s1)c1cnn(Cc3c(F)c(F)c(C(F)(F)F)c(F)c3F)c(=O)c1n2C,-24.7%,/,/,/,/,/
CC(=O)N1c2ccc(C)cc2Sc2c1ccc1ccccc21,-21.4%,-8.0%,5.1%[57 µM],/,/,-5.4%
Cc1ccc(N2CC(NC(=O)C3CCCCC3)CC2=O)cc1 (configuration not stated),0.6%,/,18.6%,-2.8%,7.3%[59 µM],-7.0%
O=C(N/N=C/c1ccc(N2CCCCC2)o1)c1ccccc1[N+](=O)[O-],?,-26.5%,-10.3%,-8.6%,11.2µM*,39.8µM*
COc1cc(/C=C2/SC(=S)N(CCC(=O)Nc3ccc(C(=O)O)cc3)C2=O)cc(OC)c1OC,?,?,5.6%,?,/,-13.0%
NS(=O)(=O)c1ccc(NCc2ccccc2OCc2ccc(F)cc2)cc1,-27.9%,-0.1%,7.4%,56.2µM*,?,-8.0%
CCN1CCN(c2ncc3c(n2)CCN(Cc2sccc2C)C3)CC1,?,/,21.3%,?,17.8µM*,9.4%
CCc1nn(CC(=O)NCc2ccccc2Cl)c(=O)c2cc3ccccc3n12,-3.3%,/,25.7%,1.6%,-5.3%[59 µM],9.0%
CC(C)CN(C(=O)COC(=O)c1cc2c(s1)CCC2)C1CCS(=O)(=O)C1 (configuration not stated),?,?,-12.0%,56.2µM*,-33.9%[59 µM],-3.0%
CC(=O)c1cccc(NC(=O)CC2S/C(=N/N=C3CCCCCC3)NC2=O)c1 (configuration not stated),-9.2%,1.0%,-4.1%,-4.4%,22.2%,3.2%
CC(C)(C)NC(=O)CN(C(=O)CS(=O)CC(=O)Nc1ccc(F)cc1)c1ccc2c(c1)OCCO2 (configuration not stated),0.0%,-0.4%,30.4%,-0.3%,-25.7%,-13.7%
COc1ccc(CCN2C(=O)C(O)=C(C(=O)c3ccco3)C2c2cccs2)cc1OC (configuration not stated),?,-8.3%,-4.0%,?,-49.4%[0.0925 µM],-7.7%
Cc1cc(-c2nnc(SCC(=O)Nc3ccccc3C(F)(F)F)n2N)n[nH]1,?,5.97µM*,21.6%,-11.7%,-4.7%,?
COc1ccc([C@H]2C[C@@H](O)[C@H](n3cc(COC(=O)c4ccccc4)nn3)CN2CC2CCCCC2)cc1,/,-9.5%,/,/,/,/
Cc1ccc(-c2nc3ccc(Cl)cn3c2Nc2ccccc2)o1,-12.9%,/,42.8%,/,/,-20.7%
COc1ccccc1-c1ccc2ncnc(N3CCN(C)CC3)c2c1,/,/,/,/,/,-2.8%
COc1ccc2c(c1)CC/C(=C\c1ccc(C)o1)C2=O,?,-5.1%,?,44.7µM*,50.1µM*,-27.8%
